Data on 25 compounds can be found in ChEMBL document CHEMBL4513139, “CO-ADD screening of University of Strathclyde (UK) compounds”.

One assay relates to Klebsiella pneumoniae. The following applies: Concentration 32 ug.mL-1; ASSAY_TEST Inhibition of Bacterial Growth; detection method Absorption (OD600); MEDIA CAMHB; plate type 384well; NBS; CORNING #3640; time 18 hr.
A further assay has as its system Candida albicans. The following applies: 32 ug/mL.
For a further assay, the system named is Cryptococcus neoformans. The following applies: Concentration 32 ug.mL-1; ASSAY_TEST Inhibition of Fungal Growth; detection method Resazurin; Absorption (OD600-OD570); plate type 384well; NBS; CORNING #3640.

Molecules are shown by their SMILES. Measured potencies and affinities stand elsewhere.

Consider `Cc1ncc(CNc2ccccc2F)c(N)n1`, for which the Inhibition in the assay on Klebsiella pneumoniae is 12.81%; with Candida albicans, 1.65%; in the assay with Cryptococcus neoformans it was -54.68%.

As to `CC(C)CCc1sc(NC(=O)c2cc(NC(=O)c3ccc(/C=C/c4cc5ccccc5nc4On4nnc5ccccc54)cc3)cn2C)nc1C(=O)NCCN1CCOCC1.O=C(O)C(F)(F)F`, the Inhibition is -11.86% in the assay on Klebsiella pneumoniae, 12.3% in the assay on Candida albicans and 0.39% in the assay with Cryptococcus neoformans.

As for `COC(=O)c1ccc(C(=O)Nc2cc(C(=O)Nc3cc(C(=O)NCCN4CCOCC4)n(C)c3)n(C)c2)cc1.O=C(O)C(F)(F)F`, the Inhibition with Klebsiella pneumoniae is 8.44%; with Candida albicans it was 7.27%; with Cryptococcus neoformans, -98.27%.

For the compound `CC(C)CCc1sc(NC(=O)c2cc(NC(=O)c3ccc(/C=C/c4cc5ccccc5nc4Cl)cc3)cn2C)nc1C(=O)NCCN1CCOCC1.O=C(O)C(F)(F)F`, the Inhibition in the assay with Klebsiella pneumoniae was -4.36%; in the assay with Candida albicans, 2.62%; in the assay on Cryptococcus neoformans it was -70.82%.

On to `COc1cccc(C(=N)Nc2cc(C(=O)Nc3cc(C(=O)Nc4cc(C(=O)NCCCN(C)C)n(C)c4)n(C)c3)n(C)c2)c1.O=C(O)C(F)(F)F.O=C(O)C(F)(F)F`, for which the Inhibition in the assay with Klebsiella pneumoniae is 5.64%; in the assay with Candida albicans it was 0.48%; in the assay on Cryptococcus neoformans it was -103.02%.

With `Cc1ncc(Cn2cc(CO)nn2)c(N)n1`, the Inhibition in the assay on Klebsiella pneumoniae was -6.43%; in the assay with Candida albicans, 1.92%; with Cryptococcus neoformans it was -37.01%.

Turning to `CC(C)n1cc(NC(=O)c2cc(NC(=O)c3cc(NC=O)cn3C(C)C)cn2C)cc1C(=O)NCCCN(C)C.O=C(O)C(F)(F)F`, the Inhibition was 2.64% in the assay on Klebsiella pneumoniae, -1.38% with Candida albicans and -103.79% with Cryptococcus neoformans.

Take `COC(=O)c1ccc(C(=O)Nc2cc(C(=O)Nc3cc(C(=O)NCCC(=N)N)n(C)c3)n(C)c2)cc1.O=C(O)C(F)(F)F`: the figures for the Inhibition in the assay on Klebsiella pneumoniae, in the assay with Candida albicans and with Cryptococcus neoformans were 7.16%, 5.42% and -78.85%, respectively.

As for `COC(=O)c1ccc(C(=O)Nc2cc(C(=O)Nc3cc(C(=O)NCCCN(C)C)n(C)c3)n(C)c2)cc1.O=C(O)C(F)(F)F`, the Inhibition is 6.59% in the assay with Klebsiella pneumoniae, 1.31% with Candida albicans and -107.28% in the assay on Cryptococcus neoformans.

`Cn1cc(NC(=O)c2cc(NC(=O)c3sc(N)nc3C(F)(F)F)cn2C)cc1C(=O)NCCC(=N)N.O=C(O)C(F)(F)F`: the Inhibition in the assay on Klebsiella pneumoniae is -8.6%; in the assay on Candida albicans it was 5.72%; in the assay with Cryptococcus neoformans, -104.75%.

As to `Cn1cc(NC(=O)c2cc(NC(=O)c3cc(NC(=O)c4ccc(Cl)cc4Cl)cn3C)cn2C)cc1C(=O)NCCN1CCOCC1.O=C(O)C(F)(F)F`, the values for the Inhibition in the assay on Klebsiella pneumoniae, in the assay on Candida albicans and with Cryptococcus neoformans were 11.99%, 9.71% and 9.62%, respectively.

For the compound `Cc1ncc(CNc2ccc(Cl)cc2)c(N)n1`, the Inhibition in the assay with Klebsiella pneumoniae was 5.04%; in the assay with Candida albicans, -0.54%; in the assay on Cryptococcus neoformans, -54.67%.

Turning to `COCCOC1CCN(C(=O)c2cc(NC(=O)c3cc(NC(=O)c4ccc(/C=C/c5cnc6ccccc6c5)cc4)cn3C)cn2C)CC1`, the results for the Inhibition in the assay on Klebsiella pneumoniae, in the assay with Candida albicans and in the assay with Cryptococcus neoformans were 10.84%, 3.83% and 112.33%, respectively.

As to `Cc1ncc(Cn2cc(CCC(=O)O)nn2)c(N)n1.O=C(O)C(F)(F)F`, the Inhibition with Klebsiella pneumoniae was -1.46%; in the assay with Candida albicans it was 2.33%; in the assay with Cryptococcus neoformans, -50.97%.

On to `COc1cccc(C(=O)Nc2cc(C(=O)Nc3cc(C(=O)Nc4cn(CCCN(C)C)cn4)n(C)c3)n(C)c2)c1.O=C(O)C(F)(F)F`, for which the Inhibition in the assay with Klebsiella pneumoniae was 3.02%; with Candida albicans it was 3.2%; in the assay on Cryptococcus neoformans it was -93.96%.

In the case of `CN(C)CCCNC(=O)c1cc(NC(=O)c2cc(NC(=O)c3cc(NC(=N)c4ccccc4)cn3C)cn2C)cn1C.O=C(O)C(F)(F)F.O=C(O)C(F)(F)F`, the Inhibition with Klebsiella pneumoniae was 1.31%; in the assay on Candida albicans, 0.01%; with Cryptococcus neoformans, -106.51%.

For `Cc1ncc(CNc2ccc(F)cc2)c(N)n1`, the Inhibition in the assay on Klebsiella pneumoniae is 12.64%; in the assay with Candida albicans, 4.55%; in the assay with Cryptococcus neoformans, -57.63%.

Take `Cc1ncc(Cn2cc(CCO)nn2)c(N)n1`: the Inhibition was -3.23% in the assay on Klebsiella pneumoniae, 0.2% in the assay on Candida albicans and -50.84% in the assay on Cryptococcus neoformans.

Turning to `CC(=O)Nc1cc(C(=O)Nc2cc(C(=O)Nc3cc(C(=O)NCCCN(C)C)n(C)c3)n(C)c2)n(C)c1.O=C(O)C(F)(F)F`, the Inhibition was 11.92% with Klebsiella pneumoniae, 0.65% in the assay with Candida albicans and -116.29% in the assay with Cryptococcus neoformans.

On to `CC(C)CCc1sc(N)nc1C(=O)Nc1cc(C(=O)Nc2cc(C(=O)NCCN3CCOCC3)n(C)c2)n(C)c1.O=C(O)C(F)(F)F`, for which the Inhibition was 5.14% with Klebsiella pneumoniae, 4.42% in the assay on Candida albicans and -77.2% in the assay on Cryptococcus neoformans.

With `CC(=N)Nc1cc(C(=O)Nc2cc(C(=O)Nc3cc(C(=O)NCCN4CCOCC4)n(C)c3)n(C)c2)n(C)c1.O=C(O)C(F)(F)F.O=C(O)C(F)(F)F`, the Inhibition in the assay on Klebsiella pneumoniae is 13.68%; in the assay with Candida albicans it was 2.29%; in the assay with Cryptococcus neoformans, -100.58%.

`Cc1ncc(CNc2ccc(C(C)(C)C)cc2)c(N)n1`: the figures for the Inhibition in the assay with Klebsiella pneumoniae, with Candida albicans and in the assay on Cryptococcus neoformans were 2.67%, -0.83% and -46.61%, respectively.

As to `CC(=O)Nc1cc(C(=O)Nc2cc(C(=O)Nc3cc(C(=O)NCCCN(C)C)n(CCC(C)C)c3)n(C)c2)n(C)c1.O=C(O)C(F)(F)F`, the figures for the Inhibition with Klebsiella pneumoniae, in the assay on Candida albicans and in the assay with Cryptococcus neoformans were -0.56%, 0.94% and -102.49%, respectively.

As to `CC(C)CCn1cc(NC(=O)c2cc(NC(=O)c3cc(NC(=N)c4ccccc4)cn3C)cn2C)cc1C(=O)NCCCN(C)C.O=C(O)C(F)(F)F.O=C(O)C(F)(F)F`, the Inhibition is 2.69% in the assay on Klebsiella pneumoniae, 0.79% in the assay with Candida albicans and -53.65% with Cryptococcus neoformans.

For `COc1cccc(/C=C/c2ccc(C(=O)Nc3cc(C(=O)Nc4cc(C(=O)NCCN(C)C)n(C)c4)n(C)c3)cc2)c1.O=C(O)C(F)(F)F`, the Inhibition in the assay with Klebsiella pneumoniae was found to be 26.76%; in the assay with Candida albicans it was 28.1%; with Cryptococcus neoformans, 101.07%.
